Assay results from PubChem BioAssay (Tox21).
Records with an inconclusive call do not appear. Calls of active or inactive are those of the source. Unless noted, calls follow the shape of the dose curve; as a rule, active = well fitted curve in the direction sought with a large enough effect in the repeat runs; inconclusive = weak or mixed curves; inactive = no such curve, though single readings can be large; an effect the other way counts as inactive or inconclusive.

Experiments:
[1] = qHTS assay to identify small molecule agonists of the sonic hedgehog signaling (Shh) pathway (AID 1259368; calls by dose curve;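 also: NIH/3T3-derived 3T3Gli1-Luc cells carrying a stable Gli1-driven firefly luciferase reporter; series mostly up to about 92 µM; nearly all actives have a fitted effect of over 15% in size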)
Procedure, shortened: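 Stable NIH/3T3 Gli1-Luc reporter clone; 24 hr cpd exposure after a 4 hr settling period; luminescence endpoint.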

[2] = biological target: Estrogen receptor beta (Homo sapiens) (UniProt Q92731); experiment: qHTS assay to identify small molecule agonists of the estrogen receptor beta (ER-beta) signaling pathway (AID 1259377; active = well fitted activation curve with a large enough effect in the signal ratio in the repeat runs, not every such curve was filed as active; the % refers to the signal ratio)
Sequence of Estrogen receptor beta (Homo sapiens) (Q92731 whole entry, looked up): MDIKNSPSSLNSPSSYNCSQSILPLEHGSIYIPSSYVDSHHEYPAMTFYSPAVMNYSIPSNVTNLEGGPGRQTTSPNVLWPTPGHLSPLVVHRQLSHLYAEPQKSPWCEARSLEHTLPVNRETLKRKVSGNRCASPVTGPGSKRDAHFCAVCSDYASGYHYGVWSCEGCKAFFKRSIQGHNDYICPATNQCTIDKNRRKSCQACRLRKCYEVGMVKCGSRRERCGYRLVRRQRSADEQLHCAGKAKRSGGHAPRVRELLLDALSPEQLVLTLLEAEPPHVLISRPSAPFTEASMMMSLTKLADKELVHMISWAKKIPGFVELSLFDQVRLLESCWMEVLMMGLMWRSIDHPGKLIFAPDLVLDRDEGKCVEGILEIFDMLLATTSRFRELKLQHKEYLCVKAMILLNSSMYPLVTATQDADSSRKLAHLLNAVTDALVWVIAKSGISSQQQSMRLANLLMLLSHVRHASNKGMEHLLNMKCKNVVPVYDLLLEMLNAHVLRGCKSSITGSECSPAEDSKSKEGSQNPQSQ
Procedure, shortened: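 Screening used GripTite ER-beta-UAS-bla cells held in 2% charcoal-stripped FBS medium. After overnight (16 hr) compound incubation at 37C, beta-lactamase activity was detected with a FRET substrate by fluorescence.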

[3] = biological target: Estrogen receptor beta (Homo sapiens) (UniProt Q92731); experiment: qHTS assay to identify small molecule antagonists of the estrogen receptor beta (ER-beta) signaling pathway (AID 1259378; active = well fitted inhibition curve with a large enough effect in the signal ratio in the repeat runs, not every such curve was filed as active; the % refers to the signal ratio)
Procedure, shortened: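 ER-beta-UAS-bla HEK293T (GripTite) cells in 2% charcoal-stripped FBS medium were preincubated 6 hr at 37C, dosed with compound, then stimulated with 1 nM E2 (final) for 16 hr; beta-lactamase reporter read by B/G FRET fluorescence after 2 hr substrate loading.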

[4] = qHTS assay to identify small molecule agonists of the androgen receptor (AR) signaling pathway in the presence of an antagonist - cell viability counter screen (AID 1259379);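 also: MDA-kb2 human breast cancer cells carrying an MMTV luciferase reporter; series mostly up to about 92 µM; nearly all actives have a fitted effect of over 25% in size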
Procedure, shortened: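 Counter screen for cell viability run in parallel with the AR agonist-mode luciferase assay. MDA-kb2 cells were co-treated with nilutamide (3.0uM final) and compounds, then incubated 16 hr at 37C, and CellTiter-Fluor fluorescence was measured.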

[5] = qHTS assay to identify small molecule agonists of the estrogen receptor beta (ER-beta) signaling pathway - cell viability counter screen (AID 1259380); also: nearly all actives have a fitted effect of over 30% in size
Procedure, shortened: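 In this qHTS counter screen, HEK293T cells carrying an ER-beta/UAS beta-lactamase reporter, grown in 2% charcoal-stripped FBS, received compound for 16 hr; ATP-based CellTiter-Glo luminescence was then read after 30 min at room temperature.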

[6] = qHTS assay to identify small molecule antagonists of the estrogen receptor beta (ER-beta) signaling pathway - cell viability counter screen (AID 1259382); also: series mostly up to about 92 µM; nearly all actives have a fitted effect of over 55% in size
Procedure, shortened: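 HEK293T ER-beta-UAS-bla, 2% charcoal-stripped FBS; compounds + 1nM E2 16 hr 37C; CellTiter-Glo luminescence, 30 min RT.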

[7] = biological target: Estrogen receptor (Homo sapiens) (UniProt P03372); experiment: qHTS assay to identify small molecule agonists of the estrogen receptor alpha (ER-alpha) signaling pathway in the presence of an antagonist (AID 1259383; calls by dose curve; also: top concentration of the series differs between compounds; nearly all actives have a fitted effect of over 15% in size)
Sequence of Estrogen receptor (Homo sapiens) (P03372 whole entry, looked up): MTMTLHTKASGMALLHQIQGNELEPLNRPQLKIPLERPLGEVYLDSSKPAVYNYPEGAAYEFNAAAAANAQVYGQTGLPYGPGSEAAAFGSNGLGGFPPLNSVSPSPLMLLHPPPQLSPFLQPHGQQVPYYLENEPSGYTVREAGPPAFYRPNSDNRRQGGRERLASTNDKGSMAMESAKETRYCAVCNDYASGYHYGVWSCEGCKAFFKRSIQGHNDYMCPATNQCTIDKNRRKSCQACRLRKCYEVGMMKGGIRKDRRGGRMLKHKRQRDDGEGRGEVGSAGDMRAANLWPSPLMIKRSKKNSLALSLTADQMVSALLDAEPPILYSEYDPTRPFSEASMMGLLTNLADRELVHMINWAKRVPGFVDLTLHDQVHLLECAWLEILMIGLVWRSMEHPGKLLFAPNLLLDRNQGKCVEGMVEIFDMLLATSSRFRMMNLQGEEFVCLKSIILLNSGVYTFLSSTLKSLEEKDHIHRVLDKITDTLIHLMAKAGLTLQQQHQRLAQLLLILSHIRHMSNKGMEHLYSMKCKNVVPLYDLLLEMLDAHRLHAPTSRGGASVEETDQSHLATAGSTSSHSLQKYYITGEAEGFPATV
Procedure, shortened: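 ER-alpha agonism measured under antagonist challenge: 10.0nM ICI-182,780 (final) plus compound, 15 concentrations, 22hr, VM7Luc4E2 ERE-luciferase cells. Read by luminescence.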

[8] = qHTS assay to identify small molecule agonists or antagonists of the thyroid stimulating hormone receptor (TSHR) signaling pathway - wild type cell line counter screen (AID 1259384; calls by dose curve)
Procedure, shortened: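 Wild-type HEK293 cells were plated 18 h at 37 C/5% CO2, pin-dosed with compound plus Ro20-1724 medium, held 30 min at room temperature, then given cAMP-d2 and anti-cAMP-cryptate; fluorescence was read after 1 h. Fifteen concentrations, triplicate.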

[9] = biological target: Thyrotropin receptor (Homo sapiens) (UniProt P16473); experiment: qHTS assay to identify small molecule antagonists of the thyroid stimulating hormone receptor (TSHR) signaling pathway (AID 1259385; calls by dose curve; also: nearly all actives have a fitted effect of over 20% in size)
Sequence of Thyrotropin receptor (Homo sapiens) (P16473 whole entry, looked up): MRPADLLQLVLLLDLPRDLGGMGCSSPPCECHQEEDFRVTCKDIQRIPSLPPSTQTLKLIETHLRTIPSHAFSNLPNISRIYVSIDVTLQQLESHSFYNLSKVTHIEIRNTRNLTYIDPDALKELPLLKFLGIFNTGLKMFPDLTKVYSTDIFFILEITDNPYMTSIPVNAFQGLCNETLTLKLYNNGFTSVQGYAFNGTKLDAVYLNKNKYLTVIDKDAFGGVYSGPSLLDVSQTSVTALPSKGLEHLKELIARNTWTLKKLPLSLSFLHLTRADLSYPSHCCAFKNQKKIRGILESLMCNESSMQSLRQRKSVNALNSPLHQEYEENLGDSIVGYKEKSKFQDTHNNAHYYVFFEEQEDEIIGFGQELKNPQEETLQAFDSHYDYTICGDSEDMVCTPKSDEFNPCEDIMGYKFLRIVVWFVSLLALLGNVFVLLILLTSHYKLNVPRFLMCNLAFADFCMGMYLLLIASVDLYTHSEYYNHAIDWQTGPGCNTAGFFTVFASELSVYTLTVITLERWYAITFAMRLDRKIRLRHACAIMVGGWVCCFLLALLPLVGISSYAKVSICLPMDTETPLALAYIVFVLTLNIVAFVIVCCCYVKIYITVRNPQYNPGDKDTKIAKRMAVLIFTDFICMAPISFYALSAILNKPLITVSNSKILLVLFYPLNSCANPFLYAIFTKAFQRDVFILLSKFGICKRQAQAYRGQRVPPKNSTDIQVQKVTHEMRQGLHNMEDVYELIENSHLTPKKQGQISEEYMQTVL
Procedure, shortened: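 TSHR-HEK293 cells were plated and held 18 h at 37C/5% CO2, then given compound plus Ro20-1724 and stimulated with TSH at 1.5 ng/mL final. After 30 min at room temperature, cAMP was detected with cAMP-d2/anti-cAMP-cryptate (1 h) by fluorescence.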

[10] = qHTS assay to identify small molecule agonists of the estrogen receptor alpha (ER-alpha) signaling pathway in the presence of an antagonist - cell viability counter screen (AID 1259386);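 also: series mostly up to about 92 µM; cells exposed to compounds for 22 h at 37 °C before the viability read; nearly all actives have a fitted effect of over 30% in size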
Procedure, shortened: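 Steps: 5-day stripped-FBS culture; seed and incubate 24hr; add ICI-182,780 (10.0nM final); pin 15-point compound titration; incubate 22hr at 37C; add CellTiter-Fluor at 21hr; read fluorescence.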

[11] = biological target: Progesterone receptor (Homo sapiens) (UniProt P06401); experiment: qHTS assay to identify small molecule agonists of the progesterone receptor (PR) signaling pathway (AID 1346784; calls by dose curve; also: nearly all actives have a fitted effect of over 30% in size)
Sequence of Progesterone receptor (Homo sapiens) (P06401 whole entry, looked up): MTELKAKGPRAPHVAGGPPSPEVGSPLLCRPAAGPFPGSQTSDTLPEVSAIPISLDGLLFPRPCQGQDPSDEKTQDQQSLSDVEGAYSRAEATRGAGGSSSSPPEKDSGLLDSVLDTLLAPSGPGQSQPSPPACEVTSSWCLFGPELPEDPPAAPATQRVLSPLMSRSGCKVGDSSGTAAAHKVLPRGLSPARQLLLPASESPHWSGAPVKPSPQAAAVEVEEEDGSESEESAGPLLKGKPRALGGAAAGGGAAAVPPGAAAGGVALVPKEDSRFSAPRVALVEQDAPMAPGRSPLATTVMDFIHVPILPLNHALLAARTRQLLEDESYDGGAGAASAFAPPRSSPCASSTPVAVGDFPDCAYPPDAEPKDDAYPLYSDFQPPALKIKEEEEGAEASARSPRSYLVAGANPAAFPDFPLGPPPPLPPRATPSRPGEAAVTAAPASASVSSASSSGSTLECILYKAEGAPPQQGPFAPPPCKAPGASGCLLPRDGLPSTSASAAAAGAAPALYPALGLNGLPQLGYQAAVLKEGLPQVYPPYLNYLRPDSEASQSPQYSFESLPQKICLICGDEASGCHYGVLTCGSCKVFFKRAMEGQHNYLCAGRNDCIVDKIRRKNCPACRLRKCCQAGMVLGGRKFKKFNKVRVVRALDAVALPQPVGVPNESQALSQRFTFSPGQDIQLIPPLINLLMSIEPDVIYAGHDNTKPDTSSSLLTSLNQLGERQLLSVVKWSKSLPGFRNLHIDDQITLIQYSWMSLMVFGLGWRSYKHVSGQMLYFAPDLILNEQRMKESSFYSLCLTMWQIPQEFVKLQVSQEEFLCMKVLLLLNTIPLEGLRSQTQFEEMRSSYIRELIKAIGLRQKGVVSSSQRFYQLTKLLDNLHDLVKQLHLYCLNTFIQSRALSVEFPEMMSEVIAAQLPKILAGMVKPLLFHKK
Procedure, shortened: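 Seed PR-UAS-bla HEK 293T cells (2% charcoal-stripped FBS), incubate 6 hr at 37C; add compounds in DMSO, 16 hr at 37C; add LiveBLAzer B/G substrate, 2 hr RT; read fluorescence intensity.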

[12] = qHTS assay to identify small molecule antagonists of the progesterone receptor (PR) signaling pathway - cell viability counter screen (AID 1346798); also: series mostly up to about 92 µM; nearly all actives have a fitted effect of over 50% in size
Procedure, shortened: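 Measures cytotoxicity in parallel with the PR antagonist reporter read: HEK293T PR-UAS-bla cells get compound and R5020 for 16 hr, and remaining viable cells are quantified by CellTiter-Glo luminescence.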

[13] = qHTS assay to identify small molecule agonists of the progesterone receptor (PR) signaling pathway - cell viability counter screen (AID 1346799; calls by dose curve; also: nearly all actives have a fitted effect of over 45% in size)
Procedure, shortened: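 Using the same plates as the PR reporter screen, HEK293T PR-UAS-bla cells received compounds for 16 hr at 37C and were then lysed with CellTiter-Glo; luminescence was read 30 min later at room temperature.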

[14] = qHTS assay to identify small molecule antagonists of the TGF-beta/Smad signaling pathway - cell viability counter screen (AID 1346824); also: nearly all actives have a fitted effect of over 50% in size
Procedure, shortened: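 SBE-bla HEK 293T cells were plated overnight at 37 C, then given compounds in DMSO plus TGF-beta1 (added as 0.25 ng/mL solution) for 5 hr. After the bla read, CellTiter-Glo was added to the same wells and luminescence read after 30 min at room temperature.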

[15] = qHTS assay to identify small molecule agonists of the TGF-beta/Smad signaling pathway - cell viability counter screen (AID 1346829); also: top concentration of the series differs between compounds; nearly all actives have a fitted effect of over 45% in size
Procedure, shortened: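 Here the cytotoxicity of library compounds is measured in SBE-bla HEK 293T cells treated for 5 hr, using CellTiter-Glo added to wells already read for the beta-lactamase reporter.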

[16] = qHTS assay to identify small molecule agonists of the TGF-beta/Smad signaling pathway (AID 1346859; active = well fitted activation curve with a large enough effect in the signal ratio in the repeat runs, not every such curve was filed as active; the % refers to the signal ratio; also: series mostly up to about 77 µM)
Procedure, shortened: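 Beta-lactamase reporter activity downstream of Smad binding elements was measured in stably transfected HEK 293T cells; compounds were incubated for 5 hr, substrate for 2 hr at room temperature.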

[17] = biological target: Thyrotropin-releasing hormone receptor (Homo sapiens) (UniProt P34981); experiment: qHTS assay to identify small molecule antagonists of the thyrotropin-releasing hormone receptor (TRHR) signaling pathway (AID 1346877; active = well fitted inhibition curve with a large enough effect in the repeat runs, not every such curve was filed as active; also: series mostly up to about 51 µM)
Sequence of Thyrotropin-releasing hormone receptor (Homo sapiens) (P34981 whole entry, looked up): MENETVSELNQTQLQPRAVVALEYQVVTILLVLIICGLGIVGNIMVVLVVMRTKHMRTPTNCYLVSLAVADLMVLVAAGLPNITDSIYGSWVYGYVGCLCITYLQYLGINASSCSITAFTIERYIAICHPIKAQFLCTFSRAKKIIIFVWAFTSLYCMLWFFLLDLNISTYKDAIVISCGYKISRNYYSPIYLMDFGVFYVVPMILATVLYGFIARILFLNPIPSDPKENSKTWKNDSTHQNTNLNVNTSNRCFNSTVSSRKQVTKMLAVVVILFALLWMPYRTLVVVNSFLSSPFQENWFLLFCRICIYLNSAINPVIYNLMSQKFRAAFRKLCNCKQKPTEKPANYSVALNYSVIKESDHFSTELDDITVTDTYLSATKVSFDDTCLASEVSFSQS
Procedure, shortened: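 Human TRHR in HEK293 cells; inhibition of the intracellular calcium rise triggered by 1 nM TRH was followed by fluorescence over 3 min. Compounds were run at 15 concentrations, three replicates each.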

[18] = biological target: Progesterone receptor (Homo sapiens) (UniProt P06401); experiment: qHTS assay to identify small molecule antagonists of the progesterone receptor (PR) signaling pathway (AID 1346795; active = well fitted inhibition curve with a large enough effect in the signal ratio in the repeat runs, not every such curve was filed as active; the % refers to the signal ratio)
Procedure, shortened: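 Screening used a GripTite HEK293T line with PR-responsive UAS-beta-lactamase. Cells were challenged with compound in the presence of 1 nM R5020 final for 16 hr at 37C; B/G FRET substrate, 2 hr room temperature, fluorescence.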

[19] = qHTS assay to identify small molecule antagonists of the sonic hedgehog signaling (Shh) pathway (AID 1259369; calls by dose curve; also: nearly all actives have a fitted effect of over 45% in size)
Procedure, shortened: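 Gli1 transcriptional reporter (firefly Luc) in NIH/3T3 background, conditioned-medium activated. 24hr exposure, luminescence endpoint.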

Measured: Potency

CCO[Si](CCC1CCC2OC2C1)(OCC)OCC (configuration not stated)
not listed: [18] | [19]
inactive: all other assays above

COc1ccc(CCN(C)CCCC(C#N)(c2cc(OC)c(OC)c(OC)c2)C(C)C)cc1OC (configuration not stated)
not listed: [7] | [9] | [10] | [19]
inactive: all other assays above

CC(=O)Nc1c(I)cc(I)c(C(=O)O)c1I
not listed: [2] | [3] | [4] | [8] | [9] | [15] | [17]
inactive: all other assays above

CC(=O)OC/C=C(\C)CC/C=C(\C)CCC=C(C)C
not listed: [10] | [18] | [19]
inactive: all other assays above

C[C@H]1C[C@@H](O)CC(C)(C)C1
not listed: [7] | [10] | [13] | [19]
inactive: all other assays above

O=C(O)Cc1ccc(CCNS(=O)(=O)c2ccc(Cl)cc2)cc1
not listed: [13] | [19]
inactive: all other assays above

CCN1CCC[C@H]1CNC(=O)c1cc(S(N)(=O)=O)ccc1OC
not listed: [4] | [7] | [13] | [19]
inactive: all other assays above
